Values joined by “and” are separate entries in the source; they are usually repeats but may differ in a detail not shown here. Equal entries are not always repeated. Records with an inconclusive call do not appear. Active and inactive are the calls of the source.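 The calls were made as follows: active = compound that pushes labeled neuropeptide S off its receptor in a binding test; inconclusive = all other tested compounds; inactive = none, nothing was called inactive.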
Target: Neuropeptide S receptor (Homo sapiens) (UniProt Q6W5P4)
Sequence (Q6W5P4 whole entry, looked up): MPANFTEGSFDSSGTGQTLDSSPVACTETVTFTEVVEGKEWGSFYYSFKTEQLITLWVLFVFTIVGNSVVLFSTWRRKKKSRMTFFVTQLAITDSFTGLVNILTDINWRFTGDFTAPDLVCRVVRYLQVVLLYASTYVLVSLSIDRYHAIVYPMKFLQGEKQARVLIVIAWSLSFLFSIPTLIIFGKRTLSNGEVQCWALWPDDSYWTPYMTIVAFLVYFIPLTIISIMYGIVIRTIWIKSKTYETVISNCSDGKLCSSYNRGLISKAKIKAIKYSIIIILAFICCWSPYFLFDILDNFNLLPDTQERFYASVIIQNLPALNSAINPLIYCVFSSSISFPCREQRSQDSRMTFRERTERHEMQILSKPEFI
Assay: Confirmation Concentration-Response Assay for Antagonists of the Neuropeptide S Receptor: Radioligand Displacement, SAR for Probe
Conditions: CHO-hNPSR, [125I]Y10-NPS displacement, 1.5 h
Excerpt: NIH Chemical Genomics Center [NCGC] NIH Molecular Libraries Probe Production centers Network [MLPCN] MLPCN Grant: X01-DA026210-01 Assay Submitter (PI): Heilig, Markus Alexander NCGC Assay Overview: Neuropeptide S receptor (NPSR), previously known as GPR154, is a recently de-orphanized G protein coupled receptor. Its endogenous ligand is the 20 amino acids peptide Neuropeptide S (NPS). […] NPS and its receptor are found in various tissues. Specifically they are highly expressed in brain areas that have been implicated in modulation of arousal, stress and anxiety. Central administration of NPS in mice produces an unusual profile of activity by inducing wakefulness and arousal, while at the same time suppressing anxiety. Therefore, NPSR may represent a novel drug target for the treatment of sleep and anxiety disorders. As one method of confirming the specific activity of compounds active in the primary screen (AID 1461), we developed an assay to measure the displacement of radio-labeled native ligand, NPS, from its receptor in vitro.
The assay was carried out as described (Xu et al. (2004) Neuron, 43: 487-497) with minor modification. Y10-NPS labeled with 125I was bought from NEN Perkin Elmer (Boston, MA). CHO cells stably expressing human NPSR were seeded into 24-well plates and cultured until reaching 90-95% confluency. Cells were washed with 1ml PBS once and then incubated with radioligand with or without compounds or in DMEM medium containing 0.1% bovine serum albumin at 20C for 1.5 hr. Increasing concentrations of compounds or unlabeled human NPS were used to compete with 0.15 nM [125I] Y10-NPS. Nonspecific binding was determined in the presence of 1 uM unlabeled human NPS. Cells were washed twice with cold PBS and lysed with 1 N NaOH. Bound radioactivity was counted in a liquid scintillation counter.

Potency, active:
O=C1OC(c2ccccc2)(c2ccccc2)N2CCN(C(=O)NCc3ccc(F)cc3)CC12 (centres undefined) 5.93 nM
COc1cccc(C2c3c(ncn(CCN4CCOCC4)c3=N)Oc3ccc4ccccc4c32)c1 (centres undefined) 439 nM
N#CC1=C(NC=NCc2ccccc2)Oc2ccc3ccccc3c2C1c1ccccc1 (centres undefined) 322 nM
COc1cccc(C2c3c(ncn(-c4ccccc4)c3=N)Oc3ccc4ccccc4c32)c1 (centres undefined) 266 nM
COc1ccc(C2c3c(ncn(CCN4CCOCC4)c3=N)Oc3ccc4ccccc4c32)cc1OC (centres undefined) 256 nM and 190 nM
N=c1c2c(ccn1-c1ccccc1)Oc1ccc3ccccc3c1C2c1ccccc1 (centres undefined) 367 nM
CCOC(=O)CC(=O)Nc1ncnc2c1C(c1ccccc1)c1c(ccc3ccccc13)O2 (centres undefined) 616 nM
CCOC(=O)C1CCCN(c2ncnc3c2oc2ccccc23)C1 (centres undefined) 26400 nM
CCC(C)(CCN1CCOCC1)N(Cc1cc2ccccc2n(C)c1=O)C(=O)C1CCCCC1 (centres undefined) 6.54 nM

— PubChem BioAssay AID2566 (National Center for Advancing Translational Sciences (NCATS), 2010)
